# In PubChem BioAssay (NCI):
# Compounds without any hit were thinned out: in the full panel of roughly 83,000, 20% have a hit.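 Method: cells in 96-well plates; compound added at one concentration; 48 h incubation; percent growth measured; values under 10 scored active.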 Unmarked numbers belong to inactive results. The source made the active and inactive calls.
# System: KM12 colon
# Test: NCI-60 one-dose screen, 48 h (100 = growth as untreated, 0 = no growth, -100 = all killed)
# Details: 10 µM unless noted
row,Compound,growth
1,O=C1c2c(c3c4cc(O)ccc4oc3c3[nH]c4ccccc4c23)C(=O)N1O,-17.2% (active)
2,COC(=O)c1nc(-c2ccc(C)cc2)oc1S(=O)(=O)N1CCN(c2oc(-c3ccccc3)nc2C#N)CC1,101%
3,COc1ccc(-c2nnc(SCc3ccc(O)c4ncccc34)n2-c2ccccc2)cc1,15.6%
4,Oc1ccccc1/C=N/Nc1nc(N/N=C/c2ccccc2O)nc(N2CCOCC2)n1,52.7%
5,NS(=O)(=O)c1ccc(-n2cc(CC=O)nn2)cc1,112%
6,O=C(Cn1cc(CN2C(=O)c3ccc([N+](=O)[O-])cc3C2=O)nn1)Nc1ccc(F)cc1Cl,105%
7,C/C=C/C=C1\C[C@H]2CO[C@H](O2)C1=O,103%
8,O=C(COc1ccc(/C=C2\SC(=O)NC2=O)cc1)Nc1ccc(C(=O)/C=C/c2cc3ccccc3nc2Cl)cc1,59.5%
9,O=c1oc2ccc(-c3ccc(F)cc3F)cc2c(=O)n1-c1ccc(F)c(F)c1,3.33% (active)
